Source: PubChem BioAssay AID2283364 (EPA ToxCast)
Records with an inconclusive call do not appear. Activity calls are given as the source filed them. How the source made its calls: active means hit-call score of the fitted dose curve at least 0.9, where 1 is the maximum; inconclusive means response in the unintended direction; inactive means score below 0.9.

Target: human FK-506 Binding Protein (FKBP12), FKBP1A (gene 2280) (UniProt P62942)
Test: NVS_OR_hFKBP12: NovaScreen (NVS) Nuclear Receptor Binding Assay for human FK-506 Binding Protein (FKBP12)
Experimental: NVS_OR_hFKBP12 is a biochemical, single-readout assay that uses extracted gene-proteins from E. coli in a cell-free assay. Measurements were taken 0.75 hour after chemical dosing in a 48-well plate.NVS_OR_hFKBP12 is one of one assay component(s) measured or calculated from the NVS_OR_hFKBP12 assay. It is designed to make measurements of radioligand binding, a form of binding reporter, as detected with scintillation counting signals by Filter-based radiodetection technology.Data from the assay component NVS_OR_hFKBP12 was analyzed into 1 assay endpoint. This assay endpoint, NVS_OR_hFKBP12, was analyzed in the positive analysis fitting direction relative to DMSO as the negative control and baseline of activity. Using a type of binding reporter, loss-of-signal activity can be used to understand changes in the binding as they relate to the gene FKBP1A. Furthermore, this assay endpoint can be referred to as a primary readout, because the performed assay has only produced 1 assay endpoint. To generalize the intended target to other relatable targets, this assay endpoint is annotated to the misc protein intended target family, where the subfamily is chaperone.
Binding assays used specific radioligands (tritiated, iodinated) with non-radioactive competitive displacement ligands in agonist or antagonist protocols (as indicated) and various reference compounds and inhibitors to titrate specific binding to receptors and transporters. Most enzyme assays (CYPs, kinases, phosphatases, proteases, HDACs) used recombinant protein and specific substrates (fluorescence mostly, some colorimetric and radioactive) and inhibitors, followed by a biochemical separation of substrate and product. All assays for the biochemical HTS were initially run in duplicate at a single concentration (10 uM for CYP450 assays and 25 uM for all others). Assay-chemical combinations meeting a pre-defined threshold (e.g., 30% inhibition and other criteria defined below) were then run in singleton concentration-response format with maximum concentration of 20 uM for CYPs and 50 uM for all others. Each assay was run with positive and negative controls, and concurrent controls on every plate. The follow-up (secondary) screen tested active chemical-pairs in concentration series, as well as a few additional assays not tested in the primary screen, some selected negative inactives, and several cases re-run in the concentration series for confirmatory purposes.

Chain of human FK-506 Binding Protein (FKBP12), FKBP1A (gene 2280) (P62942 whole entry, looked up): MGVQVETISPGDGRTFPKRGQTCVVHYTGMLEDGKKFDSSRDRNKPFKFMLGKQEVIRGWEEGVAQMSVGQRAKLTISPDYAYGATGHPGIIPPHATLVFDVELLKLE

outcome, inactive:
COC(=O)c1ccccc1S(=O)(=O)NC(=O)Nc1nc(OC(F)F)cc(OC(F)F)n1
Cc1ccc(O)cc1
CCc1ccc(O)c(C(C)(C)C)c1
c1ccc2ccccc2c1
CCCCCCCCCCCC(=O)OC
